From PubChem BioAssay AID720518 (National Center for Advancing Translational Sciences (NCATS), 2013)
Records with an inconclusive call do not appear. Entries that show only a call come without a potency. Calls of active or inactive are those of the source. The call rests on the fitted dose curve.

Experiment: qHTS for Inhibitors of Cell Surface uPA Generation: Wild-type Protective Antigen (WT-PrAg) Counterscreen for Cherry-picked Compounds
Settings: cells, WT protective antigen toxicity counterscreen; series mostly up to 115 µM

Structure (SMILES) | Potency
CCN(CC)CCCNC(=O)c1cn(C)c(=O)c2c1c1ccccc1n2C | inactive
Cc1nc(N2CCN(c3ccc(Cl)cc3)CC2)[nH]c(=O)c1C | inactive
Brc1ccsc1/C=N/Nc1ccccc1 | inactive
O=C(CCCC(=O)N1CCN(c2ccccc2F)CC1)c1ccccc1 | inactive
CCCCCn1c(=O)c(C(=O)Nc2ccccn2)c(O)c2ccccc21 | inactive
COC(=O)C(CCSC)NC(=O)Cn1ncc2c(=O)oc3ccccc3c21 (stereo unspecified) | inactive
O=C(Nc1ccnn1C1CCN(CCCC2CCCC2)CC1)c1ccccc1 | inactive
CCOc1ncccc1C(=O)NCc1ccccc1Cl | inactive
COc1ccc(N2CCN(C3CCN(S(=O)(=O)c4ccc(F)cc4)CC3)CC2)cc1 | inactive
Cc1cc(C)n(-c2cc(C(=O)O)cc(C(=O)O)c2)n1 | inactive
Cc1c(C(=O)N2CCN(S(=O)(=O)c3cccs3)CC2)oc2ccc(F)cc12 | inactive
CCN1CCN(Cc2ccc(NC(=O)c3cc(NC(=O)c4cncc(-c5cccs5)c4)cc(OC)c3)cc2C(F)(F)F)CC1 | inactive
COc1ccc(C(c2sc3nc(C)nn3c2O)N2CCC(C(N)=O)CC2)cc1OC (stereo unspecified) | inactive
COc1ccc2nc3c(cc2c1)c(NC(=O)C1CCCO1)nn3CC(C)C (stereo unspecified) | inactive
CCN1CCCCC(=N/O)/C(=N/O)CCCC1 | inactive
COc1ccc(NC(=O)CCNS(=O)(=O)c2ccccc2F)cc1S(=O)(=O)N1CCOCC1 | inactive
CCOc1ccc(C(=O)NCC(=O)N2CCN(C/C=C/c3ccccc3)CC2)cc1OCC | inactive
CC1CC(C)CN(CCCNC(=O)CN2C(=O)CSc3ccc(S(=O)(=O)N4CCOCC4)cc32)C1 (stereo unspecified) | inactive
COc1ccccc1C(=O)NCc1ccccc1 | inactive
C[C@@H]1O[C@@H](O[C@@H]2C(=O)c3c(O)cc(O)cc3O[C@H]2c2ccc(O)c(O)c2)[C@H](O)[C@H](O)[C@H]1O | inactive
Oc1ccc(/C=N/Nc2cccc(Cl)n2)c(O)c1 | inactive
O=C(CSc1ccc([N+](=O)[O-])cn1)Nc1nccs1 | inactive
O=C(NC1CC1)C1CCCN(C(=O)NC2CCCCC2)C1 (stereo unspecified) | inactive
O=C(c1ccco1)N1CCN(c2ncccn2)CC1 | inactive
Clc1ccc(-c2nc3ccccn3c2CN2CCSCC2)cc1 | inactive
CCNc1nc(Nc2ccc(C)c(Cl)c2)c2cnn(C)c2n1 | inactive

Structure (SMILES) | Potency
CCCCn1c(N)c(N(Cc2ccccc2OC)C(=O)COc2ccc(C)cc2)c(=O)[nH]c1=O | inactive
CCc1ccccc1NC(=O)CN(C)C(=O)CSc1nnc(Nc2cccc(C)c2C)s1 | inactive
C=CC[n+]1c(/C=C/c2ccc(OC(C)=O)c(OC)c2)ccc2ccccc21 | inactive
C=CCNC(=S)NCC=C | inactive
O=C(O)CNS(=O)(=O)c1ccc2c(c1)Cc1cc(S(=O)(=O)NCC(=O)O)ccc1-2 | inactive
Cn1c(CN2CCCC2)nc2cc(NC(=O)COc3ccccc3)ccc21 | inactive
O=C(NCCCN1CCCC1=O)c1cccc(Oc2ccccc2)c1 | inactive
COc1cc(CN2CCN(c3ncccn3)CC2)cc(OC)c1 | inactive
O=C(COC(=O)c1cc([N+](=O)[O-])ccc1NCCO)NCc1cccs1 | inactive
COc1ccc(OC)c(NC(=O)C2CCCN2C(=O)C2CCC(C)CC2)c1 (stereo unspecified) | inactive
COc1cccc(NC(=O)CN(C)C(=O)c2csc3c2CCCC3)c1 | inactive
COc1cc(CNCc2ccc3c(c2)OCO3)c([N+](=O)[O-])cc1OC | inactive
COCCN(C(=O)c1ccc(OC2CCN(S(=O)(=O)N(C)C)CC2)cc1)C(C)C | inactive
COc1ccc(C(=O)CC2(C(=O)O)CCCCC2)cc1 | inactive
O=C(NCCOc1ccc(F)cc1)C1CCN(S(=O)(=O)c2ccccc2)CC1 | inactive
CC(=O)c1ccc(N=C2SCCCN2C(=O)C2CCCCC2)cc1 | inactive
CCOc1ccccc1CN1CCCC(CNS(=O)(=O)c2ccc(OC)cc2)C1 (stereo unspecified) | inactive
O=C(COC(=O)c1cccc([N+](=O)[O-])c1)NNC(=O)c1cccs1 | inactive
COc1cc(CN2CCNC(=O)C2CC(=O)NCCCC2CCCC2)cc(OC)c1 (stereo unspecified) | inactive
N#Cc1cccc(NC(=O)Cn2cnc(S(=O)(=O)N3CCOCC3)c2)c1 | inactive
Cc1ccc(C)c(-c2ccc(=O)n(Cc3c(F)cccc3Cl)n2)c1 | inactive
COc1ccc(C(=O)NCCOC(C)C)cc1OC1CCN(C(C)=O)CC1 | inactive
O=C(C[C@@H]1C/C=C\C[C@H](Cc2ccc(F)cc2)C(=O)OC[C@H]2CCCN2C1=O)N[C@H](CO)Cc1ccccc1 | inactive
COc1cc(NC(=O)COC(=O)c2cc(S(=O)(=O)N3CCCCC3)ccc2Cl)c(C)cc1[N+](=O)[O-] | inactive
[N-]=[N+]=NC1C[C@H](n2ccc(=O)[nH]c2=O)O[C@@H]1CO (stereo partly specified) | inactive
